In PubChem BioAssay (NCATS):
Records with an inconclusive call do not appear. Active and inactive are the calls of the source. Calls come from the whole dose curve. Square brackets hold non-standard residues; d marks the D form. Peptide text beside a SMILES is read from it. * marks the point of attachment. Nle = CCCC[C@H](N)C(=O)O; Cbz = O=C(OCc1ccccc1)*; CH2Cl = ClC*
% is set by controls: 0 for no effect and ±100 for the full control effect; potency is the fitted concentration of half-maximal effect.

Test: Confirmatory qHTS for VERO E6 Cytotoxicity Assay: Counterscreen for SARS-CoV-2 CPE Assay (AID 1508605); note: nearly all actives have a fitted effect of over 60% in size
Conditions: cell viability luminescence; series mostly up to 20 µM; activity change, negative = cytotoxic: at the top concentration
In the case of `CC1CCN(C(c2ccc(F)cc2)c2ccc(C(C)C(=O)O)cc2-c2ccc(C(F)(F)F)cc2)CC1` (configuration not stated), the Potency is reported as 11.2 µM (active). With `CC(C)C[C@H](NC(=O)CNC(=O)OCc1ccccc1)C(=O)N[C@@H](Cc1ccccc1)C(=O)CCl` (Cbz-Gly-Leu-Phe-CH2Cl) the “activity change, negative = cytotoxic” value was -30.4% (inactive). In the case of `CCCN1CCN(c2ccc(C(=O)NC3(C(=O)NCC#N)CCCCC3)cc2)CC1`, the “activity change, negative = cytotoxic” value is reported as -13.1% (inactive). In the case of `COc1ccc2c(c1)CN(C(=O)CCN1CCC(Cc3ccccc3)CC1)CCS2`, the “activity change, negative = cytotoxic” value is reported as -11% [at 10 µM] (inactive). For `CCC[C@@H](NC(=O)N1C(=O)C(CC)(CC)[C@@H]1Oc1ccc(C(=O)N2CCN(C)CC2)cc1)c1ccc2c(c1)OCO2`, the “activity change, negative = cytotoxic” value was -5.5% (inactive). With `CN1CCN(c2ccc(C(=O)Nc3n[nH]c4ccc(Cc5cc(F)cc(F)c5)cc34)c(NC3CCOCC3)c2)CC1` the Potency was 3.55 µM (active). For `CCN(CC)CC1CCN(c2ncc3ncnc(Nc4ccc(F)c(Cl)c4)c3n2)CC1`, the Potency was 11.2 µM (active). In the case of `COC(=O)Nc1cc(Nc2cc(NC3CC3)c3ncc(C#N)n3n2)c(Cl)c(N2CCN(C)CC2)c1`, the Potency is reported as 2.51 µM (active). With `CCCC[C@@H](C=O)NC(=O)[C@H](CC(C)C)NC(=O)[C@H](CC(C)C)NC(C)=O` (Ac-Leu-Leu-[Nle]-aldehyde) the “activity change, negative = cytotoxic” value was -5.12% (inactive). With `Cn1cc(-c2ccc(-c3cncc(Cl)c3N3CCC4(CCNC4=O)CC3)cc2)cn1` the “activity change, negative = cytotoxic” value was -3.74% (inactive). In the case of `CC[C@H](NC(=O)[C@H](CS(=O)(=O)CC1CC1)N[C@@H](c1ccc(F)cc1)C(F)(F)F)C(=O)C(=O)NC1CC1`, the “activity change, negative = cytotoxic” value is reported as -1.16% (inactive). With `CC1OC2OC3C(OCC(O)C3O)OC(=O)C34CCC(C)(C)CC3C3=CCC5C6(C)CC(O)C(OC7OC(CO)C(O)C(O)C7OC7OCC(OC(=O)CC(C)(O)CC(=O)OC1C(OC1OCC(O)C(O)C1O)C2O)C(O)C7O)C(C)(CO)C6CCC5(C)C3(C)CC4O` (configuration not stated) the Potency was 1.56 µM (active).
